HT1080 IDH1KD tx: kills HT-1080 cells with IDH1 knockdown; HT-1080 IDH1 knockdown viability, ATP luminescence, 48 h; 360,000 compounds, 2% hits; AID 686971; Potency, µM (top dose mostly 46.1 µM), for the others: at the top dose activity, negative = toxicity, usual class: cytotoxic;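 note: potency is the fitted concentration of half-maximal effect; 0% = DMSO wells and -100% = cell-free medium wells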
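Luminescent ATP read-out (CellTiter-Glo, 10 min at room temperature) after 48 h compound exposure at 37 °C gave viability of IDH1-knockdown HT-1080 cells. Activity was normalised to DMSO and cell-free wells, then fitted as concentration-response curves.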
TDP1 cell noCPT: qHTS for Inhibitors of human tyrosyl-DNA phosphodiesterase 1 (TDP1): qHTS in cells in absence of CPT. DT40 Tdp1-/- hTDP1 cells, no CPT, ATP luminescence, 48 h. Potency, µM (titrated, usually from 46.2 µM), without a hit: at the highest dose activity change, negative = growth inhibition, actives largely listed as inhibitors. 420,000 compounds, 15% hits; note: potency is the fitted concentration of half-maximal effect; nearly all actives have a fitted effect of over 55% in size
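A cellular qHTS used chicken DT40 cells lacking endogenous Tdp1 but carrying stably transfected human TDP1. Compounds were applied without camptothecin, and cell growth kinetics were judged by ATP-dependent luminescence after ≥48 hr.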
DT40 TDP1 CPT: DT40-hTDP1 cell growth loss with CPT | chicken DT40 Tdp1-/-;hTDP1 cells + 20 nM CPT, ATP luminescence, 48 h | 420,000 compounds, 12% hits | Potency, µM (doses to about 46.2 µM), for inactives: at the top dose activity change, negative = growth inhibition, hits mostly inhibitors | AID 686979; note: potency is the fitted concentration of half-maximal effect; nearly all actives have a fitted effect of over 55% in size
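Chicken DT40 Tdp1-/- cells stably complemented with human TDP1 were seeded at 400 cells/well in medium containing 20 nM camptothecin, exposed to pin-transferred compounds, and grown at 37 °C for at least 48 hr. Viability was read as ATP luminescence.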
HT1080-NT tox: kills 2HG-producing HT-1080-NT fibrosarcoma cells | HT-1080-NT fibrosarcoma viability, CellTiter-Glo ATP luminescence, 48 h | Potency, µM (doses to about 46.1 µM), inactives show top-dose activity, negative = less viability, usual class: cytotoxic | 360,000 compounds, 1.6% hits;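 note: NT is the 2HG producing partner of a matched IDH1 knockdown line; potency is the fitted concentration of half-maximal effect; 0% = DMSO-treated cells and -100% = media-only wells without cells; nearly all actives have a fitted effect of over 55% in size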
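A 48-hour cytotoxicity screen used HT-1080-NT cells plated 2 hours before compound delivery. ATP-based CellTiter-Glo luminescence measured viability, normalized to DMSO and no-cell controls.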
IL1B secr inh: inhibitors of inflammasome signaling (IL-1 beta secretion); THP-1 LPS/ATP IL-1B secretion, AlphaLISA, 16 h; hits give low values; activity change, % at 57.5 µM; 360,000 compounds, 4.7% hits; in the data active = activity change below about -50%; inconclusive = mostly about -30% to -49%
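THP-1 cells pretreated 1 hr with compounds (up to 57.5 uM final), then stimulated with LPS (250 ng/mL final) plus ATP (1.25 mM final); secreted IL-1B measured by AlphaLISA after 16 hr, decreased signal indicating inhibition.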
The depositor's hits bear a star; ? = inconclusive; . = not tested or not shown; [ ] = remark or other dose. Only some compounds are listed: those with a hit (about 19% of all), similar ones and a draw of the others. Unless noted, calls come from the whole dose curve; as a rule, active = well fitted curve in the direction sought with a large enough effect; inconclusive = small, poorly fitted or top-dose-only effect, or another doubt; inactive = no such curve, though single readings can be large; an effect the other way counts as inactive or inconclusive. Unless noted, % is set by controls: 0 for no effect and ±100 for the full control effect.

SMILES | HT1080 IDH1KD tx | TDP1 cell noCPT | DT40 TDP1 CPT | HT1080-NT tox | IL1B secr inh
COc1cc(Br)cc(C=Nc2cccc(C(F)(F)F)c2)c1O | ? | ? | ? | -16% | -50*
OCc1nc2ccccc2n1Cc1ccc(Cl)cc1 | -9% | ? | ? | 0% | -19
Cc1ccsc1/C=C1\SC(N2CC(C)OC(C)C2)=NC1=O (stereo not drawn) | -1% | 15µM* | ? | -1% | 0
O=C1CCCc2ccccc2N1Cc1ccc(Cl)cc1 | -13% | ? | ? | -2% | -4
O=C(c1ccc([N+](=O)[O-])cc1)N1CCSC1c1ccc(Br)cc1 (stereo not drawn) | 1% | 18µM* | ? | -15% | -6
CC(=O)N[C@@H](C)C(=O)NCC1Cc2cc(C)cc(-c3cnccn3)c2O1 (stereo partly drawn) | . | -2% | -2%[9.04 µM] | . | .
Cc1cc(SCC#N)n2nc(C)c(-c3ccc(Cl)cc3)c2n1 | 8.9µM* | -16% | -9% | ? | -2
N=c1n(Cc2ccccc2)c2ccccc2n1CC(O)c1ccccc1 (stereo not drawn) | ? | 21µM* | 10µM* | ? | ?
O=C(NCc1ccco1)C1(c2ccccc2)CCCC1 | 3% | 7.1µM* | 10µM* | -26% | -1
CN(C)c1ccc(CN(CC2CCCO2)C(=O)c2cccs2)cc1 (stereo not drawn) | 0% | -23% | ? | -5% | 0
C/C(=N\NC(=O)c1c(Br)c(C)nn1C)c1cccc(NC(=O)c2ccccc2F)c1 | 0% | ? | 14% | 17% | -15
CN(C)CCCN(C(=O)COc1ccccc1)c1nc2ccc(F)cc2s1 | 18% | -29% | -10% | 4% | -8
COc1ccc(S(=O)(=O)N(CC(=O)Nc2ccc(OC)cc2OC)c2ccc(Cl)cc2)cc1 | . | 26µM* | 23µM* | . | .
O=C(CCl)N1c2ccccc2Oc2ccc3ccccc3c21 | 16µM* | 1.5µM* | 5.2µM* | ? | ?
COc1ccc(C(O)c2nc(-c3ccc(F)cc3OC)cs2)cc1 (stereo not drawn) | 16% | ? | 26µM* | -5% | -16
C/C(=N\Nc1ncnc2sc(C)c(C)c12)c1ccccn1 | 0.52µM* | 0.015µM* | 0.1µM* | 0.92µM* | -1
Cc1ccccc1CN1C2=NCCCN2c2ccccc21 | -27% | 18µM* | 18µM* | -6% | -16
COc1ccc(CN2CCC(C(=O)NC(C)c3cccc4ccccc34)CC2)cc1 (stereo not drawn) | -14% | ? | ? | -16% | -21
COc1ccc(OC)c(NC(=O)COCc2cc(-c3ccc(F)cc3)on2)c1 | . | ? | 18µM* | . | .
Cn1c(NC(=O)C[n+]2cc(-c3ccc(Cl)cc3)n3c2CCC3)cc(=O)n(C)c1=O | 12% | ? | -26% | ? | 10
COC(=O)c1cc(S(=O)(=O)N2CCC(c3cc(OC)ccc3OC)C2)c[nH]1 (stereo not drawn) | -13% | ? | 13µM* | -18% | -5
O=C(NCCSc1c(-c2ccc(Br)cc2)[nH]c2ccccc12)c1ccc(S(=O)(=O)N2CCOCC2)cc1 | . | 4.1µM* | 3.7µM* | . | .
Cc1csc(Nc2nc(N)c(C(=O)Nc3ccccc3)o2)n1 | 13% | 0% | -6% | 24% | -12
O=C(c1ccc(Cl)c([N+](=O)[O-])c1)N(Cc1ccccc1)C1CCS(=O)(=O)C1 (stereo not drawn) | 12% | ? | -18% | 2% | -13
CN(C)S(=O)(=O)c1cccc(N=C2NN=C(c3ccccc3)CS2)c1 | ? | 7.3µM* | 18µM* | ? | -57*
SMILES | HT1080 IDH1KD tx | TDP1 cell noCPT | DT40 TDP1 CPT | HT1080-NT tox | IL1B secr inh
COc1cc(C(=O)Nc2nc(C)cc(C)n2)cc(OC)c1OC | -8% | 2% | 2% | 5% | 6
COc1ccc(C(C)=O)cc1Cn1c(C)c(C(=O)NCc2ccc3c(c2)OCO3)sc1=O | 5% | ? | ? | 2% | -7
O=C(CCl)N(c1ccccc1)c1ccccc1 | 5.2µM* | 1.8µM* | 2.1µM* | 6.5µM* | -108*
CCN(CC)C(=O)c1sc2c(c1C)c(=O)n(CCc1ccccc1)c(=O)n2Cc1ccc(C)cc1 | . | ? | 21µM* | . | .
CSC(SC)=C(C(C)=O)C(=O)c1ccc(C)cc1 | -1% | ? | -2% | -1% | -50*
Cc1cccc(C)c1C(O)c1ncc(-c2cccc3ccccc23)[nH]1 (stereo not drawn) | ? | 16µM* | 21µM* | ? | -11
CCOC(=O)C(=CNc1cc(C(F)(F)F)ccc1N1CCOCC1)C(=O)OCC | -2% | 16µM* | ? | -1% | -53*
COc1ccccc1N(CC(=O)NCCSCc1cccc(Cl)c1)S(C)(=O)=O | -9% | ? | ? | -11% | 27
N#CCCN(Cc1cccs1)C(=O)Nc1ccccc1 | -1% | -2% | 5% | -8% | 13
CSCCC(C(=O)NCc1ccccc1)n1c(Cc2cc(F)cc(F)c2)nc2ccccc21 (stereo not drawn) | -23% | ? | ? | -25% | -22
COc1ccc(-n2nc(C(=O)NCC(=O)Nc3cc(OC)c(OC)c(OC)c3)c3ccccc3c2=O)cc1Cl | -24% | 1.6µM* | ? | -22% | 0
N#CC(C#N)=NNc1ccc2cn[nH]c2c1 | 21µM* | 4.6µM* | 4.1µM* | 21µM* | -86*
N=C(N)c1ccc(OCCCOc2ccc(C(=N)N)cc2)cc1 | . | 6.7µM* | 6.7µM* | . | .
CCN(CC)C(=O)Oc1ccc(Br)c2ccccc12 | -15% | ? | ? | -5% | 0
O=C(N/N=C/c1ccc(Cl)c([N+](=O)[O-])c1)c1cc(-c2ccc3c4c(cccc24)CC3)n[nH]1 | 8.2µM* | ? | -28% | 5.2µM* | ?
